ChEMBL document CHEMBL3433997, “St. Jude Leishmania screening dataset” (2016)

Assays:
Type in all cases: functional
[1] = target: Solute carrier family 2, facilitated glucose transporter member 1 (Homo sapiens) (UniProt P11166); assay: ST_JUDE_LEISH: Cytotoxicity at 2uM final concentration against transgenic Leishmania Mexicana promastigotes LmGLUT1 that are glucose transport deficient and complemented with the human glucose transporter GLUT1. Activity is measured by DNA content using SYBR green in vitro
[2] = target: Hexose transporter 1 (Plasmodium falciparum) (UniProt O97467); assay: ST_JUDE_LEISH: Cytotoxicity at 2uM final concentration against transgenic Leishmania Mexicana promastigotes LmPfHT that are glucose transport deficient and complemented with the Plasmodium falciparum hexose transporter. Activity is measured by DNA content using SYBR green in vitro
[3] = target: Glucose transporter (Leishmania mexicana) (UniProt O61059); assay: ST_JUDE_LEISH: Cytotoxicity at 2uM final concentration against transgenic Leishmania Mexicana promastigotes LmGT2 that are glucose transport deficient and complemented with the L. Mexicana glucose transporter 2. Activity is measured by DNA content using SYBR green in vitro

Sequence of Solute carrier family 2, facilitated glucose transporter member 1 (Homo sapiens) (P11166 whole entry): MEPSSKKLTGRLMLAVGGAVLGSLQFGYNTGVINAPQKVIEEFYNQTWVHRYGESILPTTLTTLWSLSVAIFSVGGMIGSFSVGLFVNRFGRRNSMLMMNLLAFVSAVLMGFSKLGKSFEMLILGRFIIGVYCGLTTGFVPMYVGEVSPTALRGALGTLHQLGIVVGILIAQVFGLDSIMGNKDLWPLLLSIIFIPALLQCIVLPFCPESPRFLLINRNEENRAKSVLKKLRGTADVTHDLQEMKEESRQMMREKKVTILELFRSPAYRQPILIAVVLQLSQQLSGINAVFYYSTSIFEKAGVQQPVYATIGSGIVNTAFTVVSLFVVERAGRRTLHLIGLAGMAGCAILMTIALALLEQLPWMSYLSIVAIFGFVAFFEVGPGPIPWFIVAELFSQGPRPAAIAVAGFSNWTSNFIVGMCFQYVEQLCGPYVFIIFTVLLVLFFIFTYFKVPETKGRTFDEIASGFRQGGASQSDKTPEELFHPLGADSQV

With `Clc1ccc2c(NCCc3ccccc3)ccnc2c1` the inhibition [1] was 4.51%, the inhibition [2] was 4.33% and the inhibition [3] was 2.56%.

Work on `CC(C)(C)n1nnnc1C(c1cccnc1)N(Cc1ccccc1)Cc1ccc(Cl)cc1` (stereo unspecified) yielded an inhibition [1] of 2.8%, an inhibition [2] of 10.2% and an inhibition [3] of 2.8%.

`CC(C)N1CCC(N(Cc2ccc(-c3ccc(Cl)cc3)cc2)C(=O)Cn2c(CCc3cccc(F)c3F)cc(=O)c3ccccc32)CC1` showed an inhibition [1] of 2.59%, an inhibition [2] of 2.15% and an inhibition [3] of 1.92%.

`CS(=O)(=O)CCOCc1ccc(-c2ccc3ncnc(Nc4ccc(OCc5cccc(F)c5)c(Cl)c4)c3c2)o1` gave an inhibition [1] of 6%, an inhibition [2] of 4.18% and an inhibition [3] of 7%.

Work on `CC(C)N1CCN(C(=O)c2ccc(CN(C)CCCN3CCN(c4cccc(Cl)c4Cl)CC3)s2)CC1` yielded an inhibition [1] of 0.58%, an inhibition [2] of 0.7% and an inhibition [3] of 0.8%.

In the case of `CCOc1ccc(C(C)NC(=O)Nc2ccccc2)cc1OCC` (stereo unspecified), the inhibition [1] is reported as 4.28%, the inhibition [2] is reported as 2.66% and the inhibition [3] is reported as 2.96%.

`COCCNCc1nc(-c2ccc3c(Nc4ccc(F)c(O)c4)ccnc3c2)cs1` gave an inhibition [1] of 2.38%, an inhibition [2] of 1.29% and an inhibition [3] of 0.42%.

For `Cc1ccc(NC(=O)Nc2ccc(Cl)c(C(F)(F)F)c2)cc1-c1ccc(C(=O)Nc2ccncc2)cc1`, the inhibition [1] was 3.55%, the inhibition [2] was 2.27% and the inhibition [3] was 3.98%.

With `CCCCCC(C)N/C(=N/c1ccccc1Br)Nc1ccc([N+](=O)[O-])cc1O` (stereo unspecified) the inhibition [1] was 1.52%, the inhibition [2] was 1.7% and the inhibition [3] was 0.95%.

In the case of `CC1CN(c2cnn(Cc3ccc(NC(=O)Nc4ccc(-c5ccccc5)cc4)cc3)c(=O)c2Cl)CC(C)N1` (stereo unspecified), the inhibition [1] is reported as 1.43%, the inhibition [2] is reported as 0.34% and the inhibition [3] is reported as -1.78%.

`O=C(/C=C/c1ccc(Cl)c(Cl)c1)NCCCCCN1CCC(NC(=O)NC2CCCC2)CC1` was tested, and the inhibition [1] was 1.11%, the inhibition [2] was 1.93% and the inhibition [3] was 0.26%.

Work on `CC(C)(C)c1cc(C(=O)N2CCN(c3cnccn3)CC2)n(Cc2ccccc2)n1` yielded an inhibition [1] of 4.57%, an inhibition [2] of 4.68% and an inhibition [3] of 4.9%.
